Where “and” joins values, the source holds several entries; their conditions need not be identical. Equal values may be shown once. Inconclusive results are not listed. A structure can be active in one record and inactive in another. Calls of active or inactive are those of the source. How the source made its calls, unless noted: active means hit-call score of the fitted dose curve at least 0.9, where 1 is the maximum; inconclusive means response in the unintended direction; inactive means score below 0.9.
Columns and labels:
[1] = biological target: human Peroxisome Proliferator-activated Receptor delta (PPARd), PPARD (gene 5467) (UniProt Q03181); assay: ATG_PPARd_TRANS: Attagene TRANS-FACTORIAL HepG2 Assay for human Peroxisome Proliferator-activated Receptor delta (PPARd) (AID 2283002)
Procedure, shortened: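 HepG2 cells transiently transfected with multiplexed GAL4-UAS reporter units and exogenous chimeric NR-Gal4 proteins; 24 h compound exposure. Reporter mRNA measured by RT-PCR, 6-FAM labelling, HpaI digestion and capillary electrophoresis; gain of signal versus DMSO.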

[2] = read-out: Intercellular Adhesion Molecule 1 (ICAM1), ICAM1 (gene 3383); assay: BSK_3C_ICAM1: BioMAP Diversity Plus: 3C Assay for Intercellular Adhesion Molecule 1 (ICAM1) Biomarker Activity (AID 2283003; active means hit-call score of the fitted dose curve at least 0.9, where 1 is the maximum; inactive means score below 0.9); settings: primary human endothelial cells (HUVEC); actives raise or lower the signal
Procedure, shortened: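 ELISA read-out of ICAM-1; HUVEC (primary human), 3C system, 24 h post-dosing; bidirectional fit vs DMSO baseline.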

[3] = BSK_3C_Proliferation: Cell Proliferation Assessment in the BioMAP Diversity Plus: 3C Assay (AID 2283006; active means hit-call score of the fitted dose curve at least 0.9, where 1 is the maximum; inactive means score below 0.9;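 on AC50: potency may reflect either rise or fall in cell number versus DMSO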); settings: primary human endothelial cells (HUVEC)
Procedure, shortened: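 HUVEC, sub-confluent; 48 h chemical exposure; 10% TCA fix, 0.1% SRB stain, A560 total protein. Gain or loss of signal fitted both directions vs DMSO control.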

[4] = biological target: Peroxisome proliferator-activated receptor gamma (Homo sapiens) (UniProt P37231); assay: ATG_PPARg_TRANS: Attagene TRANS-FACTORIAL HepG2 Assay for human Peroxisome Proliferator-activated Receptor-gamma (PPARg) (AID 2283007)
Procedure, shortened: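 Liver-derived HepG2 cells expressing an exogenous NR-Gal4 chimera alongside GAL4-UAS reporter genes; 24 h exposure. Fluorescence of reporter RT-PCR products, separated by capillary electrophoresis, gives mRNA induction relative to DMSO.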

[5] = biological target: Nuclear receptor subfamily 1 group I member 2 (Homo sapiens) (UniProt O75469); assay: ATG_PXR_TRANS: Attagene TRANS-FACTORIAL HepG2 Assay for human Pregnane X Receptor (PXR) (AID 2283008)
Procedure, shortened: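 Multiplexed TRANS reporter panel in HepG2; this component tracks PXR-Gal4-driven reporter mRNA after 24 h dosing, measured by RT-PCR with capillary electrophoresis fluorescence, fitted against DMSO.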

[6] = biological target: human RAR-related Orphan Receptor beta (RORb), RORB (gene 6096) (UniProt Q92753); assay: ATG_RORb_TRANS: Attagene TRANS-FACTORIAL HepG2 Assay for human RAR-related Orphan Receptor beta (RORb) (AID 2283010)
Procedure, shortened: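 HepG2, transient MRTU transfection (GAL4-UAS reporters, exogenous NR-Gal4 chimeras); 24 h compound exposure; total RNA → RT-PCR → 6-FAM primer extension → HpaI digest → CE fluorescence. Positive direction vs DMSO baseline.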

[7] = biological target: human RAR-related Orphan Receptor gamma (RORg), RORC (gene 6097) (UniProt P51449); assay: ATG_RORg_TRANS: Attagene TRANS-FACTORIAL HepG2 Assay for human RAR-related Orphan Receptor gamma (RORg) (AID 2283011)
Procedure, shortened: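 Reporter transcripts from a transfected RORg-GAL4 chimera in HepG2 cells were quantified 24 h after dosing by RT-PCR, 6-FAM labelling, HpaI digestion and capillary electrophoresis; increases over DMSO baseline were fitted.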

[8] = biological target: Retinoic acid receptor RXR-alpha (Homo sapiens) (UniProt P19793); assay: ATG_RXRa_TRANS: Attagene TRANS-FACTORIAL HepG2 Assay for human Retinoid X Receptor alpha (RXRa) (AID 2283012)
Procedure, shortened: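 Read-out: fluorescent reporter-transcript fragments quantified by capillary electrophoresis after RT-PCR. Transiently transfected HepG2 cells carrying GAL4-UAS reporters and NR-GAL4 chimeras were exposed to chemical for 24 h; activity scored as increase over DMSO.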

[9] = biological target: human Retinoid X Receptor beta (RXRb), RXRB (gene 6257) (UniProt P28702); assay: ATG_RXRb_TRANS: Attagene TRANS-FACTORIAL HepG2 Assay for human Retinoid X Receptor beta (RXRb) (AID 2283013)
Procedure, shortened: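 Read-out: reporter mRNA induction via RT-PCR plus capillary electrophoresis fluorescence, analysed as signal increase relative to DMSO. Cells were human HepG2, transiently transfected with GAL4-UAS reporter constructs and chimeric receptor-Gal4 fusions, dosed for 24 h.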

[10] = biological target: human Thyroid Receptor alpha (THRa1), THRA (gene 7067) (UniProt P10827); assay: ATG_THRa1_TRANS: Attagene TRANS-FACTORIAL HepG2 Assay for human Thyroid Receptor alpha (THRa1) (AID 2283014)
Procedure, shortened: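 Transcripts from GAL4-UAS-driven reporters, measured after 24 h compound exposure by RT-PCR plus capillary electrophoresis of 6-FAM-labeled fragments, were fitted for gain of signal relative to DMSO. Cells: transiently transfected HepG2 expressing NR-Gal4 chimeras.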

[11] = read-out: Interleukin-1 alpha (IL1a), IL1A (gene 3552); assay: BSK_BE3C_IL1a: BioMAP Diversity Plus: BE3C Assay for Interleukin-1 alpha (IL1a) Biomarker Activity (AID 2283016; active means hit-call score of the fitted dose curve at least 0.9, where 1 is the maximum; inactive means score below 0.9); settings: primary human bronchial epithelial cells; actives raise or lower the signal
Procedure, shortened: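 ELISA read-out of IL-1a from human lung bronchial epithelial primary cells, 24 h post-dose. Gain or loss of signal fitted relative to DMSO negative control.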

[12] = read-out: Monocyte Chemoattractant Protein-1 (MCP1), CCL2 (gene 6347); assay: BSK_3C_MCP1: BioMAP Diversity Plus: 3C Assay for Monocyte Chemoattractant Protein-1 (MCP1) Biomarker Activity (AID 2283017; active means hit-call score of the fitted dose curve at least 0.9, where 1 is the maximum; inactive means score below 0.9); settings: primary human endothelial cells (HUVEC); actives raise or lower the signal
Procedure, shortened: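 MCP-1 was measured by ELISA 24 h after dosing in primary HUVEC 3C cultures and fitted in both directions relative to DMSO; cytotoxicity was checked by SRB total-protein staining in parallel wells.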

[13] = read-out: Monocyte Chemoattractant Protein-1 (MCP1), CCL2 (gene 6347); assay: BSK_4H_MCP1: BioMAP Diversity Plus: 4H Assay for Monocyte Chemoattractant Protein-1 (MCP1) Biomarker Activity (AID 2283018; active means hit-call score of the fitted dose curve at least 0.9, where 1 is the maximum; inactive means score below 0.9); settings: primary human endothelial cells (HUVEC); actives raise or lower the signal
Procedure, shortened: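 HUVEC primary cells, 24 h post-dose, MCP-1 by ELISA. Gain or loss of signal fitted bidirectionally vs DMSO baseline. Cytotoxicity: SRB stain (0.1% after 10% TCA fixation), read 560 nm, parallel cultures.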

[14] = read-out: Human Leukocyte Antigen - DR isotype (HLADR), HLA-DRA (gene 3122); assay: BSK_3C_HLADR: BioMAP Diversity Plus: 3C Assay for Human Leukocyte Antigen - DR isotype (HLADR) Biomarker Activity (AID 2283019; active means hit-call score of the fitted dose curve at least 0.9, where 1 is the maximum; inactive means score below 0.9); settings: primary human endothelial cells (HUVEC); actives raise or lower the signal
Procedure, shortened: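 Bidirectional fitting against DMSO was applied to the HLA-DR ELISA signal from human umbilical vein endothelial cells, 24 h post-dose. Cytotoxicity came from parallel SRB total-protein staining; 3C proliferation was counted by SRB at 48 h.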

[15] = read-out: Interleukin-8 (IL8), CXCL8 (gene 3576); assay: BSK_3C_IL8: BioMAP Diversity Plus: 3C Assay for Interleukin-8 (IL8) Biomarker Activity (AID 2283020; active means hit-call score of the fitted dose curve at least 0.9, where 1 is the maximum; inactive means score below 0.9); settings: primary human endothelial cells (HUVEC); actives raise or lower the signal
Procedure, shortened: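 HUVEC, 3C stimulation; 24 h compound exposure; IL-8 read by ELISA; gain or loss of signal fitted relative to DMSO control.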

[16] = biological target: human Peroxisome Proliferator-activated Receptor alpha (PPARa), PPARA (gene 5465) (UniProt Q07869); assay: ATG_PPARa_TRANS: Attagene TRANS-FACTORIAL HepG2 Assay for human Peroxisome Proliferator-activated Receptor alpha (PPARa) (AID 2283001)
Procedure, shortened: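 Exposure: 24 h, transiently transfected HepG2 cells. Endpoint: GAL4-UAS reporter mRNA, RT-PCR with capillary electrophoresis fluorescence. Baseline: DMSO; increases fitted.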

[17] = biological target: human Retinoic Acid Receptor beta (RARb), RARB (gene 5915) (UniProt P10826); assay: ATG_RARb_TRANS: Attagene TRANS-FACTORIAL HepG2 Assay for human Retinoic Acid Receptor beta (AID 2283004)
Procedure, shortened: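 Induction of reporter mRNA from a chimeric RARb-Gal4 construct was measured by RT-PCR, FAM labelling, HpaI digestion and capillary electrophoresis. Measurements followed 24 h compound treatment of transiently transfected human HepG2 liver cells, with DMSO as baseline.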

[18] = biological target: Retinoic acid receptor alpha (Homo sapiens) (UniProt P10276); assay: ATG_RARa_TRANS: Attagene TRANS-FACTORIAL HepG2 Assay for human Retinoic Acid Receptor alpha (RARa) (AID 2283005)
Procedure, shortened: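 HepG2 cells transiently transfected with multiple reporter units expressing chimeric RARα-GAL4 fusion, with GAL4-UAS-driven reporters. After 24 h compound exposure, reporter mRNA induction quantified by RT-PCR and capillary electrophoresis with fluorescent labeling; gain-of-signal fitted relative to DMSO control.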

[19] = biological target: human Retinoic Acid Receptor gamma (RARg), RARG (gene 5916) (UniProt P13631); assay: ATG_RARg_TRANS: Attagene TRANS-FACTORIAL HepG2 Assay for human Retinoic Acid Receptor gamma (RARg) (AID 2283009);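 on AC50: AC50 is for reporter induction above DMSO meaning RARg activation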
Procedure, shortened: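 Readout: reporter transcript levels via RT-PCR, 6-FAM primer-extension labelling, HpaI digestion and capillary electrophoresis. Cells: HepG2 carrying transfected RARg-GAL4 chimera plus UAS reporter set. Dosing 24 h; DMSO negative control.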

Measured: AC50

Sequence of human Retinoic Acid Receptor beta (RARb), RARB (gene 5915) (P10826 whole entry, looked up, the tested form may be a part): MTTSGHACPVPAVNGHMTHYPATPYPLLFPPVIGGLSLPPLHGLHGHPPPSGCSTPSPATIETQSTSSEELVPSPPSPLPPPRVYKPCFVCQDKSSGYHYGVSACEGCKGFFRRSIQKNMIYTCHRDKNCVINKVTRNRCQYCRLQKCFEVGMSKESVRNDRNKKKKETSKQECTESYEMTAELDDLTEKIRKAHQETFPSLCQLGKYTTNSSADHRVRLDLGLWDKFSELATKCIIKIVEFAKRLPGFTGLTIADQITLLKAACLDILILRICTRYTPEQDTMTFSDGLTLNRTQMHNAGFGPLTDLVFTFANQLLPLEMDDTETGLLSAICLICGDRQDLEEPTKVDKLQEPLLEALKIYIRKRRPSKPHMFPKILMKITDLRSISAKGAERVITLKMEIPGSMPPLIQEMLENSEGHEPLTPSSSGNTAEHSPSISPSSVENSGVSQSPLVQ
Sequence of human Peroxisome Proliferator-activated Receptor alpha (PPARa), PPARA (gene 5465) (Q07869 whole entry, looked up, the tested form may be a part): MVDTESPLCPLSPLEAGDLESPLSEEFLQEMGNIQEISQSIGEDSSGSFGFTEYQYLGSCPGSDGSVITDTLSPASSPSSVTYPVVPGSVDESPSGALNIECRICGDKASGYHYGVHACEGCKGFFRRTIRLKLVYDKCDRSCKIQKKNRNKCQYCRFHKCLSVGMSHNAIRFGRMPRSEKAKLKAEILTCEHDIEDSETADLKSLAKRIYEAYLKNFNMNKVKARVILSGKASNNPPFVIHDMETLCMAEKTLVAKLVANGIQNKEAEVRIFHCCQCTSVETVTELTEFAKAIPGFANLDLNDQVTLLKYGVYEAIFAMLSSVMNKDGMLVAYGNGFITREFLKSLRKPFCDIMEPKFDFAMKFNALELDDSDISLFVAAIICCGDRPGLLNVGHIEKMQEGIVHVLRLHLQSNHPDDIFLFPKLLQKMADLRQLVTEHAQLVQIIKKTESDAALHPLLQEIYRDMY
Sequence of Retinoic acid receptor RXR-alpha (Homo sapiens) (P19793 whole entry, looked up, the tested form may be a part): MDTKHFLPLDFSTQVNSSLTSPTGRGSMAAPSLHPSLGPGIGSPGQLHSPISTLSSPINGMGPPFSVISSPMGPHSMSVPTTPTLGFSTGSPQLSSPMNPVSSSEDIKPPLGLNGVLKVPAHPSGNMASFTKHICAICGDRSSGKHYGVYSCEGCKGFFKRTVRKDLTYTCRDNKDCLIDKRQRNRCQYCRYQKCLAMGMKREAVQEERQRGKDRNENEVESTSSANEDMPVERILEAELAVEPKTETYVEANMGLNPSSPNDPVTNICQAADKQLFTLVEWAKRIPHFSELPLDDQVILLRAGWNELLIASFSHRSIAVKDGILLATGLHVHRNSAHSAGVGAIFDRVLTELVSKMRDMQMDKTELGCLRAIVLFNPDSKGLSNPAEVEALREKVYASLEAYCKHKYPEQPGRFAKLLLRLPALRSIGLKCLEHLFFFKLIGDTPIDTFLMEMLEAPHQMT
Sequence of human Retinoic Acid Receptor gamma (RARg), RARG (gene 5916) (P13631 whole entry, looked up, the tested form may be a part): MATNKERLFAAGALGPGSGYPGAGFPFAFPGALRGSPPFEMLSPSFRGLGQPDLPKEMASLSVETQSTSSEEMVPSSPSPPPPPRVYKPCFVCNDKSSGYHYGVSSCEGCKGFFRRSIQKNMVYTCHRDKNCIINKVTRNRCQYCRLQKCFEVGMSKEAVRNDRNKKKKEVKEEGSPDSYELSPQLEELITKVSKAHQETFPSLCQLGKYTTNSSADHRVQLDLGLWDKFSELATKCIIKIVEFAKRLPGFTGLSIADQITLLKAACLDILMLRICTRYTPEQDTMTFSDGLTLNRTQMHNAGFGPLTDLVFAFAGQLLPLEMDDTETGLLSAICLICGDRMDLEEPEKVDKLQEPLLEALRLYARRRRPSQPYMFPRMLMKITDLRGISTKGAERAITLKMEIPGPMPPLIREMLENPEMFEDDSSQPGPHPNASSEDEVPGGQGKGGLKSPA
Sequence of human RAR-related Orphan Receptor beta (RORb), RORB (gene 6096) (Q92753 whole entry, looked up, the tested form may be a part): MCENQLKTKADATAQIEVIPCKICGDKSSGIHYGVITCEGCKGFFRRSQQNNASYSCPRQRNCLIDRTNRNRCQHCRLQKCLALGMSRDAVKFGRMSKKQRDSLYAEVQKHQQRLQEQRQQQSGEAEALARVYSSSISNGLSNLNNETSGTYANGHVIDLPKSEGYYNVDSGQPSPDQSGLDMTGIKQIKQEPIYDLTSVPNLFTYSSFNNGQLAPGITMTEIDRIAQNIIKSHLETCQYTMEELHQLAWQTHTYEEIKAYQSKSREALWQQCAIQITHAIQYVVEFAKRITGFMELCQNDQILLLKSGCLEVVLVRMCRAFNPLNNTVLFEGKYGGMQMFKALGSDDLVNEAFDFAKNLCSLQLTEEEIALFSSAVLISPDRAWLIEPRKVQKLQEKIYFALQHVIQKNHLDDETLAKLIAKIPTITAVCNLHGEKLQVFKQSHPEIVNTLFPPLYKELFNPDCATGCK
Sequence of Retinoic acid receptor alpha (Homo sapiens) (P10276 whole entry, looked up, the tested form may be a part): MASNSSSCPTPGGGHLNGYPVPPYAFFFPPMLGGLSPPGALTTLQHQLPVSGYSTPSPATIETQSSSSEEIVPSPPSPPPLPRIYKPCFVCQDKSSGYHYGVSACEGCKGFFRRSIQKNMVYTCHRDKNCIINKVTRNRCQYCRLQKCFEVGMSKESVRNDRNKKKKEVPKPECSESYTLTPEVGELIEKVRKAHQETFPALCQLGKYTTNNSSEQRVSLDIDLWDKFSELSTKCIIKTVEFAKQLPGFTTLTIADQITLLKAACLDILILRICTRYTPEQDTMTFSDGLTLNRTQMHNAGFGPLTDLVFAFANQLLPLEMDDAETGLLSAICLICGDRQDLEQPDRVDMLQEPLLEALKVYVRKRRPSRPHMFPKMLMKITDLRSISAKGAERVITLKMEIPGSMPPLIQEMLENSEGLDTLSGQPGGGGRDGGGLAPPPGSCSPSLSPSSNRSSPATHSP
Sequence of human Peroxisome Proliferator-activated Receptor delta (PPARd), PPARD (gene 5467) (Q03181 whole entry, looked up, the tested form may be a part): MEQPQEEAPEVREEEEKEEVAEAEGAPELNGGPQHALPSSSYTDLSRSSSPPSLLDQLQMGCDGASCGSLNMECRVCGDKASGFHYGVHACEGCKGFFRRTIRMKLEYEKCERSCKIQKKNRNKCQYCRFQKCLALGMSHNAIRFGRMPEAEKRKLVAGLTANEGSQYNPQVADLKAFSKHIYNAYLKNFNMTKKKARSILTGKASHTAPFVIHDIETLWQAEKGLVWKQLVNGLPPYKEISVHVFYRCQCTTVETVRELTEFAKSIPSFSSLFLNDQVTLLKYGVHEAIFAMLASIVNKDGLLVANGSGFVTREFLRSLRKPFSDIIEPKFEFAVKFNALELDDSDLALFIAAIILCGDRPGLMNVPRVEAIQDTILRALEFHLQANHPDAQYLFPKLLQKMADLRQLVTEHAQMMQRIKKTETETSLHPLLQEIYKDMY
Sequence of Peroxisome proliferator-activated receptor gamma (Homo sapiens) (P37231 whole entry, looked up, the tested form may be a part): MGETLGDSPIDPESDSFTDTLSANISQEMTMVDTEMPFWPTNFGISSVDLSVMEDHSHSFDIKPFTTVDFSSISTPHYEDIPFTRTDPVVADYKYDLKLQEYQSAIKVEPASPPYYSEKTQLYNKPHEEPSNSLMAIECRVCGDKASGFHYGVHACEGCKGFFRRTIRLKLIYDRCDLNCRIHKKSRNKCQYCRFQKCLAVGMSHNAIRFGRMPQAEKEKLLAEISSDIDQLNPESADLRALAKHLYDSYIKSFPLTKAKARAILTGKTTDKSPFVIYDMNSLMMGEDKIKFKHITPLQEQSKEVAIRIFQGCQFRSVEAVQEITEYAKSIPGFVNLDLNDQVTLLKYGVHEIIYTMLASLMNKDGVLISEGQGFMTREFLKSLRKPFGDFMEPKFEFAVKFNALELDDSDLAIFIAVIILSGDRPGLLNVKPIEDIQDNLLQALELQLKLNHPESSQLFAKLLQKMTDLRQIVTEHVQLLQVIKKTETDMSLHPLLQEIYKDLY
Sequence of Nuclear receptor subfamily 1 group I member 2 (Homo sapiens) (O75469 whole entry, looked up, the tested form may be a part): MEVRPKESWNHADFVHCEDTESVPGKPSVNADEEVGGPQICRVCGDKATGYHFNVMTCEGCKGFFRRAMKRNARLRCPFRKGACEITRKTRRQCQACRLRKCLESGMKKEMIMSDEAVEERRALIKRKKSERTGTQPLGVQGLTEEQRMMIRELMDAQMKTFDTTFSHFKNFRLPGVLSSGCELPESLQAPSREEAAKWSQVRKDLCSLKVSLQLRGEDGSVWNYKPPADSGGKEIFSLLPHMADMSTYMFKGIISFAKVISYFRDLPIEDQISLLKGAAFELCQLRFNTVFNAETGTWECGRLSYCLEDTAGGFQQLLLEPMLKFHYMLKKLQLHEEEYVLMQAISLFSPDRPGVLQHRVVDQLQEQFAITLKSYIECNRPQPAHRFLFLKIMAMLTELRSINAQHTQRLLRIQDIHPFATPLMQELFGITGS
Sequence of human Retinoid X Receptor beta (RXRb), RXRB (gene 6257) (P28702 whole entry, looked up, the tested form may be a part): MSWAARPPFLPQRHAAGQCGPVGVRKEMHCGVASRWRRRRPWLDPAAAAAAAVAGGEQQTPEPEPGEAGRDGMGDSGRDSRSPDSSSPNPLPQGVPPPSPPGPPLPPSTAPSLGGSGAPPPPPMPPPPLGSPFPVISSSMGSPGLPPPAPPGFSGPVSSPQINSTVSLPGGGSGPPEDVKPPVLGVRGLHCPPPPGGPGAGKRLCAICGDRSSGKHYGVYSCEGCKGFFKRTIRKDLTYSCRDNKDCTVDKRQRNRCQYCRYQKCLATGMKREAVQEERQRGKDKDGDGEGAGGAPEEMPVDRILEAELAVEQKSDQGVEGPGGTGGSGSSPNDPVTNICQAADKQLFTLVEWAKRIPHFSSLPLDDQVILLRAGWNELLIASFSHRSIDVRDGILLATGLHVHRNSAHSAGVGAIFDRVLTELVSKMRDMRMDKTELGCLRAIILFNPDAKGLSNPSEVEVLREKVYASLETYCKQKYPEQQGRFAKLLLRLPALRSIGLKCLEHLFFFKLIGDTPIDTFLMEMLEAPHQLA

CC12CC1(C)C(=O)N(c1cc(Cl)cc(Cl)c1)C2=O (stereo unspecified)
inactive: [1] | [2] | [3] | [4] | [5] | [6] | [7] | [8] | [9] | [10] | [11] | [12] | [13] | [14] | [15]
active: [5] 2.03 µM and 4.13 µM and 2.07 µM

O=C(Nc1ccc2[nH]ccc2c1)c1cc2cc(F)ccc2n1Cc1cccc(F)c1
inactive: [1] | [4] | [5] | [7] | [8]
active: [2] 13.7 µM | [3] 3.44 µM | [11] 10.3 µM | [12] 8.53 µM | [13] 5.82 µM | [14] 7.97 µM | [15] 6.43 µM

Nc1cccc(Cl)c1
inactive: [16] | [6] | [9] | [10]

ClCC(Cl)CCl
not listed: [4] | [5] | [6] | [10] | [14] | [16]
inactive: all other assays above

CC1CN1P(=O)(N1CC1C)N1CC1C (stereo unspecified)
inactive: [16] | [4] | [5] | [7] | [8] | [9] | [10]

CC(C)(c1ccccc1)c1ccc(O)c(C(C)(C)c2ccccc2)c1
inactive: [1] | [17] | [18] | [4] | [8] | [10]
active: [2] 11.1 µM | [3] 6.91 µM | [5] 148 nM | [9] 1.66 µM | [11] 28.5 µM | [12] 10.8 µM | [13] 7.28 µM | [15] 10.1 µM

O=C(Cl)c1ccc(Cl)cc1
inactive: [16] | [18] | [4] | [7] | [8] | [10]

CC(C)c1cccc(C(C)C)c1O
active: [5] 4740 nM | [9] 50.6 µM
inactive: [1] | [17] | [18] | [4] | [19] | [6] | [8] | [10]

COC(=O)Cc1ccccc1
not listed: [7] | [9] | [10] | [14] | [16] | [17] | [18] | [19]
inactive: all other assays above

CCCCCCCCc1ccc(O)cc1
active: [2] 35.6 µM | [3] 8.43 µM | [4] 22 µM | [19] 33.5 µM | [9] 24.5 µM | [10] 43.7 µM | [11] 32.6 µM | [12] 34.1 µM | [13] 20.1 µM | [14] 31.5 µM | [15] 34.6 µM
inactive: [1] | [17] | [18] | [19] | [7] | [8] | [10]

Source: PubChem BioAssay (EPA / NIEHS)
